Assay [1] in a line: qHTS of pediatric cancer cell lines to identify multiple opportunities for drug repurposing: Primary screen for SK-N-MC cells (AID 1347093). Note: potency is the fitted concentration of half-maximal effect. Summed up: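 Metabolically active cells were quantified by ATP-dependent luminescence (CellTiter-Glo, 15 min at room temperature) following 48 h treatment. Cells had been plated at 500-1,000 per well and settled for 5 h beforehand.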
A general note: Quantitative high-throughput screening tests each substance at several concentrations.

The nature of assay [2]: qHTS of pediatric cancer cell lines to identify multiple opportunities for drug repurposing: Primary screen for BT-37 cells (AID 1347094). Note: potency is the fitted concentration of half-maximal effect. An outline of the steps: (§1)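 Cells seeded at 500-1,000 cells/well in growth media, rested 5 hours at 37 degrees C, 5% CO2, then dosed; MIPE compounds at 11-point (from 0.78 nM) and NPC at 8-point (from 0.59 nM) final concentrations. Viability by CellTiter-Glo luminescence after 48 hours.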

Assay [3] can be described thus: qHTS of pediatric cancer cell lines to identify multiple opportunities for drug repurposing: Primary screen for NB-EBc1 cells (AID 1347095). Note: potency is the fitted concentration of half-maximal effect. An outline of the steps: as §1
Assay [4] can be described thus: qHTS of pediatric cancer cell lines to identify multiple opportunities for drug repurposing: Primary screen for U-2 OS cells (AID 1347096). Note: nearly all actives have a fitted effect of over 50% in size. An outline of the steps:
(§2)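 Cells (500-1,000/well) in growth media were settled 5 h at 37 degrees C, then given compounds for 48 h. Viability was read as CellTiter-Glo luminescence. Primary runs used MIPE at 11 points (0.78 nM-46 µM) and NPC at 8 points (0.59 nM-46 µM); follow-ups used 11 points.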

A short description of assay [5]: qHTS of pediatric cancer cell lines to identify multiple opportunities for drug repurposing: Primary screen for Saos-2 cells (AID 1347097). Note: nearly all actives have a fitted effect of over 40% in size. An outline of the steps:
as §1

The nature of assay [6]: qHTS of pediatric cancer cell lines to identify multiple opportunities for drug repurposing: Primary screen for NB1643 cells (AID 1347099). Note: nearly all actives have a fitted effect of over 50% in size. Summed up: as §1
Assay [7] in a line: qHTS of pediatric cancer cell lines to identify multiple opportunities for drug repurposing: Primary screen for LAN-5 cells (AID 1347100). Summed up:
as §2

A short description of assay [8]: qHTS of pediatric cancer cell lines to identify multiple opportunities for drug repurposing: Primary screen for BT-12 cells (AID 1347101). Note: nearly all actives have a fitted effect of over 25% in size. Note: potency is the fitted concentration of half-maximal effect. An outline of the steps: (§3)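 Cells (500-1,000/well) rested 5 h, then received compounds for 48 h; metabolically active cells were measured by CellTiter-Glo luminescence. Final concentrations spanned up to 46 µM (MIPE, 11-point) or 0.59 nM-46 µM (NPC, 8-point) in primary screens, 11-point in follow-ups.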

The nature of assay [9]: qHTS of pediatric cancer cell lines to identify multiple opportunities for drug repurposing: Primary screen for Rh18 cells (AID 1347102). Note: nearly all actives have a fitted effect of over 65% in size. An outline of the steps:
as §2

Assay [10] in a line: qHTS of pediatric cancer cell lines to identify multiple opportunities for drug repurposing: Primary screen for SK-N-SH cells (AID 1347098). Note: nearly all actives have a fitted effect of over 65% in size. Note: potency is the fitted concentration of half-maximal effect. Summed up:
as §3

Records with an inconclusive call do not appear. Activity calls are given as the source filed them. Calls come from the whole dose curve; as a rule, active = well fitted curve in the direction sought with a large enough effect; inconclusive = small, poorly fitted or top-dose-only effect, or another doubt; inactive = no such curve, though single readings can be large; an effect the other way counts as inactive or inconclusive. Where a SMILES comes first, the peptide text is derived from it.

Regarding `CCOC(=O)[C@H](CCc1ccccc1)N[C@@H](C)C(=O)N(CC(=O)O)C1Cc2ccccc2C1`, the Potency result in [1], in assay [2], in assay [3], in [4], in assay [5] and in assay [6] was “inactive” each time. The Potency result in [7], in [8] and in assay [9] was “inactive” in each case.
Take `OCc1cccnc1`: the Potency entry in assay [1], in [2], in [3], in assay [5], in assay [10] and in [7] was “inactive” each time. Besides, the Potency entry in assay [8] and in assay [9] was “inactive” throughout.
For `O=C(CCOCCOCCOCCOCCC(=O)Nc1c(I)cc(I)c(C(=O)O)c1I)Nc1c(I)cc(I)c(C(=O)O)c1I`, the Potency result in assay [1], in assay [2], in [4], in [5], in [10] and in assay [6] was “inactive” each time. The Potency result in [7], in [8] and in assay [9] was “inactive” in each case.
As to `CC(=O)N[C@@H](CO)C(=O)N[C@@H](CC(=O)O)C(=O)N[C@@H](CCCCN)C(=O)N1CCC[C@H]1C(=O)O` (Ac-SDKP-OH), the Potency result in assay [1], in assay [2], in assay [3], in assay [5], in [10] and in [7] was “inactive” throughout. The Potency entry in assay [8] and in [9] was “inactive” in each case.
With `C/C(=N\O)[C@@H](C)NCC(C)(C)CN[C@H](C)/C(C)=N/O`, the Potency result in assay [1], in [2], in assay [3], in assay [10], in assay [6] and in assay [7] was “inactive” throughout. Also, the Potency entry in [8] and in assay [9] was “inactive” throughout.
`CC(=O)N(CC(O)CO)c1c(I)c(C(=O)NCCO)c(I)c(C(=O)NCC(O)CO)c1I` (stereo not given): the Potency result in assay [1], in assay [2], in assay [4], in assay [5], in [10] and in assay [6] was “inactive” each time. Also, the Potency result in assay [7], in assay [8] and in assay [9] was “inactive” in each case.
On to `CN1C(CSCC(F)(F)F)Nc2cc(Cl)c(S(N)(=O)=O)cc2S1(=O)=O` (stereo not given), for which the Potency result in assay [1], in assay [2], in assay [3], in assay [5], in assay [10] and in [6] was “inactive” each time. Besides, the Potency entry in assay [7], in assay [8] and in assay [9] was “inactive” throughout.
As to `O=C1CC2(CCCC2)CC(=O)N1CCNCC1COc2ccccc2O1` (stereo not given), the Potency result in assay [1], in assay [2], in assay [3], in assay [5], in assay [10] and in assay [6] was “inactive” each time. Moreover, the Potency result in [7], in assay [8] and in assay [9] was “inactive” in each case.
With `Cc1ccc(/C=N/n2c(-c3ccccc3)csc2=S)cc1`, the Potency result in assay [1], in [2], in [4], in [5], in assay [10] and in [6] was “inactive” throughout. The Potency result in assay [7] and in [9] was “inactive” throughout.
Regarding `CN1N=C(C(N)=O)CCC1=O`, the Potency result in [1], in assay [2], in [4], in [5], in [10] and in assay [6] was “inactive” in each case. In addition, the Potency entry in assay [7], in [8] and in [9] was “inactive” throughout.
As to `Cc1nc(N)nc(N)c1-c1ccc(Cl)c(Cl)c1`, the Potency in assay [1] was 0.0335 µM (active); in assay [2] it was 0.55 µM (active); in assay [3] it was 0.422 µM (active); in [8], 0.872 µM (active). For the same compound, the Potency entry in [6] and in [9] was “inactive” throughout.
As for `Cc1ccccc1N1CCN(CCc2nnc3n2CCCC3)CC1`, the Potency result in [1], in [2], in assay [3], in [5], in assay [10] and in assay [6] was “inactive” throughout. Further, the Potency result in assay [7], in assay [8] and in assay [9] was “inactive” throughout.
For the compound `CCC(=O)Oc1ccc2c(c1)CC[C@@H]1[C@@H]2CC[C@@]2(C)[C@H]1C[C@@H](OC(=O)CC)[C@@H]2OC(=O)CC`, the Potency result in assay [1], in assay [2], in assay [4], in [5], in [10] and in assay [6] was “inactive” each time. Further, the Potency result in [7], in [8] and in assay [9] was “inactive” throughout.
As to `C#CC(C)(CC)OC(=O)c1ccccc1C(=O)O` (stereo not given), the Potency entry in assay [1], in assay [2], in assay [3], in assay [5], in assay [10] and in assay [6] was “inactive” in each case. Further, the Potency result in assay [7] and in [9] was “inactive” each time.
For the compound `Nc1c2ccccc2nc2ccccc12`, the Potency in [1] is 11.9 µM (active); in assay [2], 8.71 µM (active); in assay [3], 3.76 µM (active); in assay [10], 9.7 µM (active); in [8] it was 12.3 µM (active).
Regarding `CCCCCCn1c(=O)c2c(ncn2C)n(C)c1=O`, the Potency result in assay [1], in [2], in assay [3], in assay [5], in [10] and in assay [6] was “inactive” each time. For the same compound, the Potency result in assay [7], in assay [8] and in [9] was “inactive” throughout.
On to `Nc1ncnc2c1ncn2Cc1c(F)cccc1Cl`, for which the Potency result in [1], in assay [2], in assay [4], in assay [5], in assay [10] and in [6] was “inactive” throughout. Also, the Potency result in assay [7], in assay [8] and in assay [9] was “inactive” throughout.
Turning to `COc1c(N2C[C@@H]3CCCN[C@@H]3C2)c(F)cc2c(=O)c(C(=O)O)cn(C3CC3)c12`, the Potency entry in assay [1], in assay [2], in assay [4], in assay [5], in [10] and in assay [6] was “inactive” throughout. The Potency result in assay [7], in assay [8] and in assay [9] was “inactive” each time.
In the case of `O=C(CS(=O)Cc1ccco1)NC/C=C\COc1cc(CN2CCCCC2)ccn1` (stereo not given), the Potency entry in assay [1], in [2], in assay [4], in assay [5], in assay [10] and in [6] was “inactive” throughout. Also, the Potency result in assay [7] and in assay [9] was “inactive” each time.
In the case of `COC(=O)c1c(Cl)c(Cl)c(C(=O)OC)c(Cl)c1Cl`, the Potency entry in assay [1], in assay [2], in [4], in [5], in assay [10] and in [6] was “inactive” each time. Further, the Potency result in assay [7], in [8] and in assay [9] was “inactive” each time.
For `Oc1ccccc1-c1nnco1`, the Potency result in assay [1], in [2], in assay [4], in [5], in [10] and in assay [6] was “inactive” throughout. In addition, the Potency result in [7], in [8] and in [9] was “inactive” in each case.
`CCS(=O)(=O)c1ccc(OC)c(C(=O)OC)c1`: the Potency entry in assay [1], in assay [2], in assay [4], in [5], in assay [10] and in assay [6] was “inactive” each time. Also, the Potency result in assay [7], in [8] and in assay [9] was “inactive” each time.
`CN1CC[C@H](c2c(O)cc(O)c3c(=O)cc(-c4ccccc4Cl)oc23)[C@H](O)C1`: the Potency in assay [1] was 0.266 µM (active); in assay [2], 0.347 µM (active); in assay [3], 0.133 µM (active); in assay [8] it was 0.276 µM (active).
Regarding `C=C(C)C(=O)OCC(O)CO` (stereo not given), the Potency entry in assay [1], in [2], in assay [4], in assay [5], in [10] and in assay [6] was “inactive” in each case. Moreover, the Potency result in assay [7] and in assay [8] was “inactive” each time.
In the case of `CC(C)NCCCC1(C(N)=O)c2ccccc2-c2ccccc21`, the Potency result in assay [1], in assay [2], in assay [4], in assay [5], in [10] and in assay [6] was “inactive” in each case. Besides, the Potency entry in assay [7], in assay [8] and in assay [9] was “inactive” each time.
As for `CCOC(=O)Cn1cccc1-c1nc(-c2ccc(OC)cc2)c(-c2ccc(OC)cc2)s1`, the Potency entry in assay [1], in [2], in [4], in assay [5], in [10] and in assay [6] was “inactive” each time. Further, the Potency result in assay [7], in assay [8] and in assay [9] was “inactive” throughout.

These data come from PubChem BioAssay (NCATS).
